Screens: PubChem BioAssay, several laboratories
The list is not random: actives were taken first. Their share in the collection is about 3.1%.
Anthrax LF prot: blocks Bacillus anthracis lethal factor protease; inhibition, % at 10 µM; P15917; hit rate 0.12% among 360,000; AID 588501; multiplex microsphere protease cleavage assay, LF; also: plate controls were buffer without enzyme for full effect and enzyme alone for no effect
Autofluor counter: counter-screen for toxin protease inhibitors: compound fluorescence. compound autofluorescence counterscreen, microsphere flow cytometry; hits give high values. fluorescence intensity (test concentration not listed). hit rate 3.1% among 360,000. AID 624483; in the data active = fluorescence intensity above about 16000; inconclusive = no clear call, values can overlap the other calls
BoNT F protease: BoNT F light chain protease inhibition. hit rate 0.22% among 360,000. inhibition, % at 10 µM. Multiplex microsphere protease cleavage assay, flow cytometry. AID 588497; in the data active = inhibition above about 35%, passing the limit was not always enough; inconclusive = no clear call, values can overlap the other calls; also: plate controls were buffer without enzyme for full effect and enzyme alone for no effect
BoNT-A LC inh2: blocks Botulinum neurotoxin A light chain protease; hit rate 0.17% among 360,000; multiplex microsphere protease substrate cleavage, flow cytometry; inhibition, % at 10 µM; also: plate controls were buffer without enzyme for full effect and enzyme alone for no effect
PriA SSB inh: blocks PriA binding to SSB C-terminal tail; AlphaScreen SSBct-PriA binding, biotinylated peptide; inhibition, % at 33 µM; hit rate 0.6% among 430,000; AID 1272365; in the data active = inhibition mostly above about 37%, no sharp cut-off; inactive = mostly below about 20%;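 also: plate controls were negative control peptide for no effect and reference peptide for full effect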
* = called active by the depositor; ? = inconclusive; . = not tested or not shown; ! = a repeat was not active. Rule as the data show it, unless noted: active = inhibition above about 30%; inconclusive = no clear call, values can overlap the other calls; inactive = below that.

SMILES	Anthrax LF prot	Autofluor counter	BoNT F protease	BoNT-A LC inh2	PriA SSB inh
O=[N+]([O-])c1ccccc1NN=C1CC2CC=CC12 (configuration not stated)	.	.	.	.	70.8*
Cc1ccccc1NC(=O)c1ccc(F)c(S(=O)(=O)N2CCN(c3ccccn3)CC2)c1	-3.0	23271*	-3.8	-3.5	-15.1
CCc1ccc(CNCCSc2nnnn2C)cc1	-1.1	23525*	-5.8	-1.0	2.2
Cc1ccc(Nc2nc(-c3ccccn3)cs2)cc1	.	.	.	.	109.0*
CCOc1cc(NC(=S)NCCCN2CCOCC2)c(OCC)cc1NC(=O)CC(C)C	-1.2	22374*	-4.1	-1.2	-14.5
CN(C)S(=O)(=O)c1ccc(C(=O)N=c2sc3cc4c(cc3n2C)OCO4)cc1	.	.	.	.	-20.0
CCSc1ccccc1C(=O)NCCC(O)c1cccn1C (configuration not stated)	.	.	.	.	8.0
COC(=O)c1nn(-c2ccccc2)c(=O)cc1Oc1ccc(Cl)cc1	2.0	4324	-2.5	0.5	-7.3
c1ccc(Nc2nc(Cc3ccsc3)cs2)nc1	.	.	.	.	1.0
COc1ccc2sc(N(CCCN(C)C)C(=O)c3ccc(S(=O)(=O)N4CCCc5ccccc54)cc3)nc2c1	-2.3	5711	-3.1	-2.7	36.0*!
COc1cccc(CNC(=O)C2CSC3(C)CCC(=O)N23)c1 (configuration not stated)	2.6	17016*	28.6	12.4	0.0
O=C(Nc1nc2c(s1)-c1cccc3cccc-2c13)c1ccc(Cl)s1	.	.	.	.	11.0
COc1ccc(C2=Nn3c(nnc3-c3ccc(OC)cc3)SC2)cc1	-7.6	11951	-6.2	-3.4	14.0
O=C1c2ccccc2C(=O)N1CCCCN(C(=O)/C=C/c1cccc([N+](=O)[O-])c1)c1ccc(Cl)cc1	.	.	.	.	-3.0
Cc1cc(NC(NC(=O)c2ccco2)(C(F)(F)F)C(F)(F)F)no1	-0.3	17442*	-3.9	-2.1	-3.8
Cc1ccc(NC(=O)CCn2nc(C)cc2C)c(C)c1	-3.5	5512	-5.5	0.6	-18.4
O=S(=O)(O)Cc1cccc(F)c1	.	.	.	.	23.0
CCC(CC)C(=O)c1c[nH]c(C(=O)NCCCn2ccnc2)c1	-0.1	22434*	-2.0	?	7.0
CC(=O)c1cccc(NC(=O)CSc2ccc(-c3ccccn3)nn2)c1	2.2	4899	-13.3	-2.9	47.9*!
Cc1ccccc1-c1nc(CSc2nc3c(c(=O)[nH]2)CCC3)c(C)o1	-4.4	4239	6.3	-0.9	93.8*
O=c1nc(N(c2ccccc2)c2ccccc2)[nH]c(=O)[nH]1	-0.8	20223*	-3.2	?	-7.1
COc1ccc(Cc2c(O)nc[nH]c2=O)cc1	2.3	16832*	-5.0	?	-18.8
O=C(NCc1ccccc1)c1cc(=O)nc2sc(-c3ccccc3)nn12	1.1	23048*	0.1	-1.5	9.7
COc1cccc(NC(=O)COC(=O)c2ccc(S(=O)(=O)NCc3ccco3)cc2)c1	-1.3	23475*	-8.7	-3.1	-11.6
COC(=O)c1cc(OC)c(OC)cc1NC(=O)c1ccco1	-0.4	3074	-1.6	0.6	-11.0
SMILES	Anthrax LF prot	Autofluor counter	BoNT F protease	BoNT-A LC inh2	PriA SSB inh
CCOc1ccc(CCNC(=O)COC(=O)c2ccccc2O)cc1OCC	-0.7	4503	0.5	-0.1	-9.7
Cc1ncn(CC(=O)N2CCC(Oc3cncc(N(C)C)n3)C2)c(=O)c1C (configuration not stated)	.	.	.	.	-5.0
Cc1cccc(NC(=O)c2ccccc2C(=O)O)c1	-1.0	19743*	2.6	1.4	11.3
CC(C)(C)OC(=O)NC(CCCCNC=O)C(=O)O (configuration not stated)	-2.2	23419*	1.7	0.2	-5.0
O=C(CS(=O)c1ccc(F)cc1)Nc1ccccc1Cl (configuration not stated)	-1.2	4183	-2.3	-1.4	3.4
Cc1cccc(C)c1NC(=O)CSc1cccc2cccnc12	.	.	.	.	48.6
Cc1ccc(-n2sc3ccccc3c2=O)cc1S(=O)(=O)N1CCCCC1	2.1	3545	10.5	32.5*	5.4
COc1ccc(Nc2ccc(C(=O)O)cc2[N+](=O)[O-])cc1	-0.8	2463	-6.1	-0.7	-13.3
Cc1ccc(C(=O)NC(C)c2ccccc2)o1 (configuration not stated)	-5.4	22061*	2.8	1.5	-17.1
CC1CCC/C(=C\Nc2ccc3c(c2)OCO3)C1=O (configuration not stated)	-6.0	22454*	-10.8	0.0	.
